# From PubChem BioAssay
# RAD54 branch: inhibitors of human RAD54 branch migration; inhibition, % at 10.4 µM; Q92698; 360,000 compounds, 0.14% hits; RAD54 Holliday junction branch migration, FAM/BHQ fluorescence; AID 602329;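 active means mean normalized replicate activity at least 40 and at least half of replicates scoring 40 or more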;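 further: 0% = median of neutral control wells and 100% = median of positive control wells; inhibitors cause a drop in the FAM fluorescence signal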
# Target sequence (Q92698 whole entry, looked up): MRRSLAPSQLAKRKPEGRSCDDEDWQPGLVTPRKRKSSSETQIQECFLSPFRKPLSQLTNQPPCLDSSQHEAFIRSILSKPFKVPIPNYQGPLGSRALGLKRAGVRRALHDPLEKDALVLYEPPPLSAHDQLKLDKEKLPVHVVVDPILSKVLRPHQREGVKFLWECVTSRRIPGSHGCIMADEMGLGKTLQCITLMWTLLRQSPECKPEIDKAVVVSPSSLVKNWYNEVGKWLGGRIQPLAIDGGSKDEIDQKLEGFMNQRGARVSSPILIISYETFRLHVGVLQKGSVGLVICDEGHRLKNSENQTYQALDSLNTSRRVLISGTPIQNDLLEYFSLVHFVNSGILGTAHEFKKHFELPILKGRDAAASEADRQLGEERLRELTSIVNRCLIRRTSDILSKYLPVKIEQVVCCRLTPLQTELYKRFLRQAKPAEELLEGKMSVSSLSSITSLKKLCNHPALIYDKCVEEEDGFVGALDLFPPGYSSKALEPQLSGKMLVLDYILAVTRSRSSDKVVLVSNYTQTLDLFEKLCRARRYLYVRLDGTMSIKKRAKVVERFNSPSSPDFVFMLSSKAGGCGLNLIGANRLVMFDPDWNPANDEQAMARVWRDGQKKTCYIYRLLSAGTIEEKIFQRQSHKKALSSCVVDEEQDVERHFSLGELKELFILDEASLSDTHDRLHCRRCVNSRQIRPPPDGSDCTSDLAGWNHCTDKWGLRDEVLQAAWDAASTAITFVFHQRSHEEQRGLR
# Myeloid diff 2: compounds promoting myeloid differentiation; calls only at 10 µM; 360,000 compounds, 1% hits; AID 624256; ER-HoxA9 myeloid progenitors, lysozyme-GFP differentiation, flow cytometry;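 active means normalized GFP-positive differentiation at or above the plate's own cutoff, the solvent-only control mean plus 3 SD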;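 further: cells exposed to compound for four days before flow analysis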
# ABCB6 inh MLPCN: human ABCB6 transporter inhibition | Q9NP58 | K562-ABCB6 porphyrin accumulation, flow cytometry, 1 h; hits give low values | fluorescence ratio to DMSO, % at 10 µM | 360,000 compounds, 0.19% hits | AID 602162;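 active means fluorescence ratio to DMSO below 75%, the collection mean minus 3 SD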;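 further: signal is porphyrin accumulated inside mitochondria; 100% equals median channel fluorescence of DMSO control wells; lower ratio means ABCB6 inhibition with less porphyrin fluorescence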
# Glyco luc inh: N-linked glycosylation inhibition. AID 588692. reporter increase, % at 12.5 µM. 360,000 compounds, 0.23% hits. D54 ERlucT glycosylation luciferase reporter, 24 h; percent of 100 nM tunicamycin response;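 active means mean luciferase reporter signal, scaled so untreated is 0 and the glycosylation-blocking control 100, at or above a set limit in every replicate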;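 further: luciferase carries N-glycosylation sites so blocking glycosylation raises the light; 0% = median of neutral control wells and 100% = median of 100 nM tunicamycin wells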
# Vif inh: inhibitors of HIV Vif; HEK293T cells, Vif self-association by quenched fluorescence, imaging, 24 h; inhibition, % at 7.49 µM; 340,000 compounds, 0.35% hits; AID 602346; in the data active means inhibition above about 50%, passing the limit was not always enough
# Myeloid diff CP1: myeloid differentiation induction; shares compounds with Myeloid diff 2; ER-HoxA9 myeloid progenitors, GFP/Mac1 double-positive flow; calls only; 2,300 compounds, 2% hits; AID 651706;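 active means share of green or green-and-red cells above 9 and 9% in run 1 or 4 and 3% in run 2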
# GFP autofluor: flagged as fluorescent in myeloid differentiation counter-screen | shares compounds with Myeloid diff 2 | fluorescence response, % (test concentration not listed) | ER-HoxA9 myeloid progenitors, no estrogen, GFP autofluorescence flow cytometry; vehicle wells 0%, positive control 100% | 2,300 compounds, 7.4% hits;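 active means over 5% cells positive for green fluorescent reporter, or over 2% positive for both it and APC stain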;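 further: range taken on the double positive population between DMSO and positive control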
# * = called active by the depositor; i = inactive; . = no result given; + = active, no number. The list is not random: actives were taken first. Their share in the collection is about 1.6%.
SMILES,RAD54 branch,Myeloid diff 2,ABCB6 inh MLPCN,Glyco luc inh,Vif inh,Myeloid diff CP1,GFP autofluor
Cc1ccc(CCNC(=O)CCS(=O)(=O)c2cc3c(cc2C)NC(=O)CO3)cc1,7.3,i,94.0,2.9,-2.2,i,0.2
Cn1c(=O)[nH]c(=O)c2c1nc(Br)n2Cc1cccc(Br)c1,1.6,i,99.0,9.1,13.5,i,0.0
CC(C)(C)NNC(=S)Nc1ccc(S(=O)(=O)N2CCOCC2)cc1,.,i,99.0,6.3,0.4,i,0.0
Cc1cc(C(=O)CN2C(=O)CCC2=O)c(C)n1Cc1ccccc1,-3.1,+,92.0,.,.,i,0.3
O=C(C[C@@H]1CC[C@H]2[C@@H](COC[C@H](O)CN2Cc2ccc(F)cc2)O1)NCc1ccncn1,3.9,.,.,.,.,.,.
CCN1CCN(CC(=O)Nc2ccc(S(=O)(=O)N3C(C)CCCC3C)cc2)CC1 (stereo unspecified),2.7,i,83.0,-4.4,-5.1,i,0.0
O=C(Cc1ccncc1)Nc1ccc2c(c1)[C@@H]1C[C@H](CC(=O)NC3CCCC3)O[C@H](CO)[C@@H]1O2,7.6,.,.,.,.,.,.
C[C@@H]1CN([C@@H](C)CO)C(=O)c2cc(NC(=O)Nc3ccc(F)cc3)ccc2O[C@H]1CN(C)S(=O)(=O)c1ccccc1,2.2,.,.,.,.,.,.
CCOP(=O)(OCC)C(NC(=O)Nc1ccc(C)cc1)C(N)=O (stereo unspecified),7.6,+,98.0,2.6,-8.5,i,0.0
O=c1c2c(nc3n1CCCCC3)-c1ccccc1CC21CCCCC1,0.7,i,105.0,-1.7,3.5,i,0.0
c1ccc(CNc2nc(-c3cccs3)nc3ccccc23)nc1,.,i,95.0,6.2,-3.7,i,1.5
CC(C)(C)CC(C)(C)NCC(O)COc1c(F)cc(Br)cc1F (stereo unspecified),.,+,96.0,-0.5,-1.1,i,0.0
O=C(c1ccc([N+](=O)[O-])o1)N1CCN(c2nc3c(Cl)cccc3s2)CC1,.,i,97.0,4.8,.,.,.
CCOc1cc(C2NC(=O)c3ccccc3O2)ccc1OC (stereo unspecified),11.9,i,100.0,2.1,5.4,.,.
O=C(C[C@H]1CC[C@@H]2[C@H](COC[C@H](O)CN2C(=O)Nc2ccc(Cl)c(Cl)c2)O1)NC1CCC1,7.6,.,.,.,.,.,.
CC(=O)Nc1ccc(OCC(O)CN2CCN(S(=O)(=O)c3ccc(NC(C)=O)cc3)CC2)cc1 (stereo unspecified),-6.2,i,102.0,0.0,0.9,.,.
Oc1ccc(Br)cc1-c1ccnn1-c1ccccc1,5.5,+,101.0,12.9,-5.7,i,0.0
C[C@@H]1CN([C@H](C)CO)C(=O)c2cc(NC(=O)Cc3ccccc3)ccc2O[C@@H](C)CCCCO[C@H]1CN(C)C(=O)C1CCCCC1,7.0,.,.,.,.,.,.
CN1c2ccc(C3=CCCCC3)cc2[C@@H]2[C@@H](CCN2C(=O)Nc2ccc(F)cc2)[C@@H]1CO,-2.3,.,.,.,.,.,.
CSc1nnc(N2C(=O)C(O)=C(C(=O)c3ccc(C)o3)C2c2ccc(C)cc2)s1 (stereo unspecified),-18.6,+,106.0,-6.9,-7.0,i,0.0
Cc1ccc(NS(=O)(=O)c2cccc(C(=O)NNC(=O)c3ccco3)c2)c(C)c1,.,+,99.0,-0.5,1.5,i,0.0
CC(=O)N1CC=C2C(C#N)=C(N)C(C#N)(C#N)C(CCc3ccccc3)C2C1 (stereo unspecified),-26.5,+,104.0,0.3,2.3,i,0.4
COc1ccc(Br)cc1/C(C)=N/NC1=NCCN1,.,i,97.0,-1.5,4.9,.,.
O=C(CCN1CCCCC1)N[C@@H]1CC[C@@H](CCn2cc(-c3ccccc3)nn2)O[C@H]1CO,-2.7,.,.,.,.,.,.
CNC(=O)C[C@@H]1CC[C@H]2[C@@H](COc3ccc(NC(=O)c4ccc(F)cc4)cc3C(=O)N2C)O1,0.2,.,.,.,.,.,.
SMILES,RAD54 branch,Myeloid diff 2,ABCB6 inh MLPCN,Glyco luc inh,Vif inh,Myeloid diff CP1,GFP autofluor
C[C@@H]1CN([C@@H](C)CO)C(=O)c2cccc(NS(=O)(=O)c3ccc(F)cc3)c2O[C@@H]1CN(C)C(=O)Nc1ccc2c(c1)OCO2,-0.7,.,.,.,.,.,.
CC(=O)Nc1ccc(S(=O)(=O)N2CCN(CC(O)COc3ccc4ccccc4c3)CC2)cc1 (stereo unspecified),4.7,i,97.0,-0.8,-4.2,i,0.0
Cc1noc(C)c1NC(=O)Nc1ccc2c(c1)C(=O)N([C@@H](C)CO)C[C@@H](C)[C@H](CN(C)S(=O)(=O)c1cn(C)cn1)OCCCC[C@@H](C)O2,-8.8,.,.,.,.,.,.
Cc1cc(C)nc(-n2ncc3c2CC(c2ccc(F)cc2)CC3=O)n1 (stereo unspecified),0.8,i,96.0,0.5,-1.7,i,0.0
COc1ccc(-c2csc(NC(=O)CS(=O)(=O)c3ccccc3)n2)c(OC)c1,0.8,i,97.0,0.1,1.7,.,.
COc1cccc(CNC(=O)C[C@H]2CC[C@@H](NS(=O)(=O)c3ccccc3OC)[C@@H](CO)O2)c1,-6.0,.,.,.,.,.,.
c1ccc(NC2=Nc3ccccc3CC2)cc1,3.6,+,108.0,2.1,10.3,i,0.0
Oc1oc(-c2ccco2)nc1C=Nc1ccccc1,2.7,i,99.0,-1.2,-2.1,i,1.3
Cc1onc(-c2ccccc2Cl)c1C(=O)N1C=CC(C(F)(F)Cl)=NCC1,-15.4,+,99.0,2.3,-3.9,i,0.0
Cc1cccc(NC(=S)N/N=C/c2ccc([N+](=O)[O-])s2)c1,-7.8,i,362.0,-9.0,1.5,i,61.5*
COc1cc(C(=O)NNC(=O)c2cc(-c3ccccc3)n[nH]2)cc(OC)c1C,0.6,i,102.0,2.6,17.4,i,0.7
CC(C)Cn1c(N)c(C(=O)COC(=O)c2cnccn2)c(=O)n(C)c1=O,.,+,83.0,-1.3,-8.0,i,1.1
O=C(C[C@@H]1CC[C@@H](NS(=O)(=O)c2ccc(F)cc2)[C@@H](CO)O1)NC1CCCCC1,2.0,.,.,.,.,.,.
COc1ccc2c(c1)CCC(C)N2S(=O)(=O)c1ccc(C2CNC(=O)C2)cc1 (stereo unspecified),.,.,101.0,-1.7,-5.8,i,0.0
CC(=O)N(C)C[C@H]1Oc2ncc(-c3cccc(C#N)c3)cc2C(=O)N([C@H](C)CO)C[C@H]1C,-11.7,.,.,.,.,.,.
CN1CCN(c2ccc(CNC(=O)c3cccc4c(-c5ccc(F)c(F)c5)coc34)cc2)CC1,16.3,i,94.0,-9.6,-4.5,.,.
CCc1ccc(C(=O)C[n+]2cccc3cc(OC)ccc32)cc1,-0.7,i,103.0,0.2,-3.3,i,0.0
COc1ccc(F)cc1S(=O)(=O)n1nnc2ccccc21,.,i,108.0,-0.2,9.1,i,0.0
CN(C)S(=O)(=O)c1cccc(C(=O)NC(=S)N(CCC#N)Cc2cccnc2)c1,.,i,95.0,-1.7,-0.1,i,1.6
O=C(N/N=C/c1ccccn1)c1cc(-c2ccc3ccccc3c2)n[nH]1,.,i,103.0,3.0,-10.4,i,0.5
O=C(Nc1cccnc1)c1cccc(S(=O)(=O)Nc2cccc(Cl)c2)c1,7.3,i,91.0,-3.6,0.4,.,.
